# Bioassay records from PubChem BioAssay.
# This is a sample that favours compounds with a hit; in the whole collection about 11% have one here.
# HTT cytoprotect: Huntington cell model cytoprotection by ATP luminescence | Potency, µM (doses to about 56.4 µM), for the others: cytoprotection (ATP increase), hits mostly activators | PC12 HTT-Q103 induced, cytoprotection, ATP luminescence, 40 h | AID 1471 | 230,000 compounds, 0.14% hits; active means well fitted curve in the direction sought with a large enough effect; inconclusive means small, poorly fitted or top-dose-only effect, or another doubt; inactive means no such curve, though single readings can be large; an effect the other way counts as inactive or inconclusive; further: potency means the concentration at half of the fitted maximal effect; % of control where 0% means no effect; nearly all actives have a fitted effect of over 45% in size
#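 Stable PC12 Q103-GFP cells in serum-supplemented, phenol red-free DMEM; induction by tebufenozide at 100 nM final; compound dose series; cell viability quantified luminescently from ATP.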
# RGS12 GoLoco inh: RGS12 GoLoco-Gai1 interaction inhibition. Potency, µM (highest dose often 61.6 µM), without a hit: at the top dose activity, negative = inhibition, usual class: inhibitors. P63096. AID 880. 230,000 compounds, 0.44% hits. Gai1:RGS12 GoLoco peptide FP, rhodamine, 10 min; active means well fitted inhibition curve with a large enough effect, not every such curve was filed as active; inactive means no such curve, though single readings can be large or run the other way; further: potency means the concentration at half of the fitted maximal effect; on the % scale 0 is the no-effect control and ±100 the full control effect; nearly all actives have a fitted effect of over 30% in size
# PNC inhibitor: perinucleolar compartment assembly inhibition; activity change (PNC), negative = inhibition, % at 10 µM; 140,000 compounds, 3.1% hits; PC3M PTB-GFP, PNC prevalence imaging, 16 h; active compounds read low;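 active means readout at or below -70, meaning at least 70% loss of cells showing the perinucleolar compartment, a nuclear body marking cancer cells; inconclusive means readout between -30 and a set limit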;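 further: plate controls were DMSO wells for no effect and camptothecin positive control wells for full effect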
#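 Compounds are pinned in duplicate onto adhered PC3M cells stably expressing GFP-tagged PTB and incubated 16 h at 37 C. Cells are then fixed, nuclei stained with Hoechst, and PNC-positive cells counted.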
# ALDH1A1 inh: blocks purified human ALDH1A1 activity; P00352; Purified ALDH1A1, NADH fluorescence, propionaldehyde substrate; Potency, µM (doses to about 75.3 µM), for inactives: at the highest dose activity, negative = inhibition, usual class: inhibitors; 220,000 compounds, 7.3% hits;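 further: potency means the concentration at half of the fitted maximal effect; plate controls were no enzyme wells and a reference inhibitor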
# Target sequence (P00352 whole entry, looked up): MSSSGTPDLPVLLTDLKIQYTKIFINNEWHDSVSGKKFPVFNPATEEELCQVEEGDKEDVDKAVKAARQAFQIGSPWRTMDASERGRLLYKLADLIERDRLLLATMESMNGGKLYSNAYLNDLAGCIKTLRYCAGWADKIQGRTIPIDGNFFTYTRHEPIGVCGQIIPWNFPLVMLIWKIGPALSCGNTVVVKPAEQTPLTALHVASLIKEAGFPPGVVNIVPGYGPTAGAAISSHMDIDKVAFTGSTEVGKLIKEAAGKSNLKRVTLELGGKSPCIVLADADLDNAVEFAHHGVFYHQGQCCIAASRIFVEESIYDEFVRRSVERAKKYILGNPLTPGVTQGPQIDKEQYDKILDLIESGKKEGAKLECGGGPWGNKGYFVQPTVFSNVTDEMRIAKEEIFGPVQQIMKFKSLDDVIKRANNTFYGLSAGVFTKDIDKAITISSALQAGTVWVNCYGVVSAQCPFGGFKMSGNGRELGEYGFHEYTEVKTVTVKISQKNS
# HTT aggregate: reduces HttQ103-GFP aggregates in PC12 cells | PC12 HttQ103-GFP aggregates, Acumen cytometry, 40 h | Potency, µM (top dose mostly 46.1 µM), inactives show at the highest dose activity change, negative = inhibition, actives largely listed as inhibitors | 220,000 compounds, 1.1% hits; active means well fitted curve in the direction sought with a large enough effect; inconclusive means small, poorly fitted or top-dose-only effect, or another doubt; inactive means no such curve, though single readings can be large; an effect the other way counts as inactive or inconclusive; further: potency means the concentration at half of the fitted maximal effect; on the % scale 0 is the no-effect control and ±100 the full control effect; nearly all actives have a fitted effect of over 60% in size
#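 Ecdysone-promoter PC12 model expressing HTT exon 1 Q103 fused to GFP, induced by tebufenozide at 100 nM final. Compounds titrated; aggregates sized 1–25 µm scored on a 488 nm laser cytometer.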
# HPGD block: inhibitors of human 15-hydroxyprostaglandin dehydrogenase (HPGD) | P15428 | purified HPGD, NADH fluorescence kinetic, PGE2 substrate | Potency, µM, for the others: at the top dose activity change, negative = inhibition, most hits filed as inhibitors | 150,000 compounds, 4.3% hits | AID 894; further: potency means the concentration at half of the fitted maximal effect; on the % scale 0 is the no-effect control and ±100 the full control effect
# Target sequence (P15428 whole entry, looked up): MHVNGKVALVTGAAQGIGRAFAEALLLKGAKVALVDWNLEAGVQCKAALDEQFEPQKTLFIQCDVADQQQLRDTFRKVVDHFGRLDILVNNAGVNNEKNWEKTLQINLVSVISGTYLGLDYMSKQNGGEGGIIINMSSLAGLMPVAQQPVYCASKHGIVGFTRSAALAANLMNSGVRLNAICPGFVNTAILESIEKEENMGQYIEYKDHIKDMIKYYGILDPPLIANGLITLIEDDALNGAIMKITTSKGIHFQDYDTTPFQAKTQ
#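 20 nM HPGD preincubated 15 min at room temperature with compound in 50 mM Tris-HCl pH 8, 0.01% Tween 20. Started with 1 mM NAD+ and 30 uM prostaglandin E2; NADH fluorescence (360/450 nm) read 5 times over 30-s intervals, last minus first.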
# Active calls of the source: *; ? = inconclusive; . = no result given; [ ] = another dose, or the depositor's remark. Unless noted, the call rests on the fitted dose curve; in most records, active means well fitted inhibition curve with a large enough effect (not every such curve was filed as active); inconclusive means small, poorly fitted or top-dose-only effect, or another doubt; inactive means no such curve, though single readings can be large or run the other way.
SMILES,HTT cytoprotect,RGS12 GoLoco inh,PNC inhibitor,ALDH1A1 inh,HTT aggregate,HPGD block
COCCNC(=O)C1(CC(C)C)C=CCN1C(=O)OC (stereo not given),?,-2.1%,.,2.9%,.,-5.6%
O=S1(=O)CCN(c2ccccc2CC(c2c[nH]c3ccccc23)c2c[nH]c3ccccc23)CC1,9.5%[10 µM],5.4%[14.2 µM],.,?,.,-11.0%
O=C(Nc1ccc(Cl)cc1)Nc1cc([N+](=O)[O-])ccc1F,-4.1%[10 µM],-2.7%,-12.9,3.1%,20µM*,-1.2%
Cc1ccc(S(=O)(=O)c2nc(C(C)(C)C)oc2N2CCOCC2)cc1,2.6%[10 µM],-39.4%,17.0,10µM*,2.2%,-9.7%
Cc1nn(-c2nnc(NCc3ccccc3)nn2)c(C)c1Br,.,7.2%,?,28.2µM*,?,14.1µM*
CCC1CCC(C(=O)NNC(=O)c2cc(-c3ccco3)[nH]n2)CC1 (stereo not given),35.0%,11.0%,.,-9.3%,15.7%,.
O=[N+]([O-])c1ccc(N2CCN(C(=S)Nc3ccc(F)cc3)CC2)cc1,-48.6%,7.6%,.,?,?,.
CNC(=O)COC(=O)/C=C/c1ccco1,-37.0%,3.0%,.,?,18.2%,.
COc1ccc(CN(C)CC(=O)Nc2ccccc2-c2ccccc2)c(OC)c1,10.0%[10 µM],2.7%,.,2.82µM*,20µM*,.
O=C1CCN(C(=O)CSc2ccc(Cl)cc2)N1,-1.9%,-1.3%,.,7.3%,12.9%,.
CCN(CC)c1ccc(/C=N/N2CCOCC2)cc1,8.8%[10 µM],-15.1%,11.8,22.4µM*,-19.5%,-17.7%
c1cncc(CNCc2cccnc2)c1,21.4%[10 µM],1.1%[14.2 µM],.,0.4%[13.5 µM],.,-3.0%
O=C(CCNC(=O)c1ccccc1)Nc1ccc(F)c(Cl)c1,8.8%[10 µM],0.2%,?,7.1%,6.3%,-6.7%
O=C(CN1CCSCC1)N1CCc2[nH]c3ccc(Br)cc3c2C1,4.3%[10 µM],3.9%,?,15µM*,7.3%,-5.5%
Cc1cccc(C(=O)NCC2CCCO2)c1 (stereo not given),13.3%[10 µM],0.3%,86.9,-1.1%,-27.2%,?
CC1=NN(c2ccccc2)C(=O)/C1=C/c1c(O)n(-c2ccc(F)c(Cl)c2)[nH]c1=O,-26.8%[10 µM],8.9%,-116.4*,14.1µM*,6.4%,-28.2%
COc1ccccc1NS(=O)(=O)c1ccc(O)c(C(=O)OCC(=O)c2ccc(Cl)cc2Cl)c1,-22.9%,76.7%,.,1.12µM*,0.6%,.
Cc1noc(C)c1C(=O)N1CCC2(CCCN(C(=O)Nc3cccc(C#N)c3)C2)CC1,?,-6.5%,.,6.4%,.,-4.8%
CCCn1c(O)c(N=Nc2ccc3ccccc3n2)c2ccccc21,-82.2%[10 µM],23.8%,-115.0*,-13.4%,?,-6.0%
COC(=O)c1c(NC(=O)CN2CCCc3ccccc32)sc(C)c1C,20.9%[10 µM],9.6%,8.2,20µM*,-3.1%,-12.1%
CC(C)(C)C(=O)CSc1nnc(-c2cccs2)n1CC1CCCO1 (stereo not given),12.8%,1.2%,-20.3,-5.1%,17.1%,-8.8%
CCN(CC)c1ccc(/C=N/NC(=O)c2ccc3nc[nH]c3c2)cc1,0.7%[10 µM],-0.7%,.,?,8.8%[9.22 µM],.
C=CCSc1nnc(-c2cc3c(s2)-c2ccccc2CC3)o1,29.6%[10 µM],2.5%,?,?,-14.1%,?
CCOC(=O)C1=C(C)NC(=S)NC1c1ccc(-c2cccc(Cl)c2C)o1 (stereo not given),-8.4%,2.1%,-20.8,0.891µM*,-16.5%,-11.5%
CCNC(=S)N1CCN(c2cccc(C(F)(F)F)c2)CC1,24.7%[10 µM],2.7%,52.7,8.1%,16.3%,-9.7%
SMILES,HTT cytoprotect,RGS12 GoLoco inh,PNC inhibitor,ALDH1A1 inh,HTT aggregate,HPGD block
CCOC(=O)Cc1nnc2c(Nc3ccc(C)cc3)nc3nonc3n12,15.7%[10 µM],-0.2%,29.5,?,-12.1%,-9.7%
COC(=O)C1=C(C)NC(C)=C(C(=O)OC)C1c1ccc(-c2cccc(Cl)c2Cl)o1,-80.1%[10 µM],2.0%,4.5,?,?,?
O=C(Nc1nccs1)c1csc2c1CCCC2,-15.2%[10 µM],0.2%,-0.2,?,-17.9%,25.1µM*
Nc1nc(SCC(=O)N2CCc3ccccc3C2)[nH]c(=O)c1-c1ccccc1,-18.5%[0.074 µM],-7.3%,-17.7,22.4µM*,8.2%,-26.1%
Cc1cc(C)n2nc(SC(C)C(=O)Nc3ccc(Cl)cn3)nc2n1 (stereo not given),-15.8%[10 µM],2.7%,.,?,23.1%,.
N#Cc1cc(C(=O)c2ccccc2O)cn(-c2nccs2)c1=O,.,58.0%,-4.7,?,14.7%,31.6µM*
CCN(CC)S(=O)(=O)c1ccc(N2CCCC2)c(NS(=O)(=O)c2ccc(OC)cc2)c1,14.9%[10 µM],8.8%,-23.4,2.51µM*,2.4%,-6.3%
Clc1ccccc1-c1nnc(-c2ccccc2Cl)o1,-4.1%[10 µM],9.2%,19.1,-9.0%,0.7%,15.8µM*
NCCCCCc1cnc[nH]1,0.794µM*,5.1%,.,2.8%,.,-3.9%
COc1cc(C2CC(=O)Nc3cc(C)c(C)cc32)cc(OC)c1OC (stereo not given),3.2%[0.074 µM],12.7%,-18.2,-0.4%,-3.7%,-1.0%
CC(C)c1cccc(OCCCCN(C)C)c1,-60.5%,-11.2%,.,?,-31.9%,.
CC(C)[C@H](NC(=O)c1ccccc1Cl)C(=O)Nc1nc(-c2ccccn2)cs1,-43.8%,23.8%,.,?,17.5%,.
C=CCn1c(=N)n(CC(=O)c2ccc(Br)s2)c2ccccc21,-17.9%[10 µM],4.7%,-2.5,4.5%,-14.5%,-2.8%
[O-]/[N+](=C\c1cccc(Br)c1)c1ccccc1,-28.2%,-26.3%,.,0.316µM*,-2.4%,.
N#Cc1ccc(/C=C/C(=O)c2ccccc2)cc1,-4.4%[10 µM],-14.5%,.,8.91µM*,-8.1%[9.22 µM],.
CCCCC(C=O)CC (stereo not given),1.2%,6.6%,.,-8.1%,.,-8.8%
CCOc1cccc(N2C(=O)CC(N3CCC(C(N)=O)(N4CCCCC4)CC3)C2=O)c1 (stereo not given),3.0%,2.2%,-14.9,25.1µM*,-4.7%,-12.8%
CC1CCCC(NC(=O)Cc2ccc(Br)cc2)C1C (stereo not given),28.0%[1.9 µM],2.1%,-8.9,-7.9%,-10.5%,15.8µM*
CC(C)S(=O)(=O)N1CCN(c2ccnc3cc(Cl)ccc23)CC1,8.7%[10 µM],11.5%,.,14.1µM*,-5.1%[9.22 µM],.
CCCC12CN3CCN(CC(C3)/C1=N\NC(=O)c1ccc(C(C)(C)C)cc1)C2,6.6%[10 µM],1.9%,-26.2,31.6µM*,-0.9%,1.0%
